# Test results published in PubChem BioAssay AID602250 (The Scripps Research Institute Molecular Screening Center, 2012).
# About 2,200 (0.61%) of roughly 360,000 compounds were called active.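 The calls were made as follows: active = inhibition above a per-plate cutoff, the plate's mean sample inhibition plus 3 SD (cut at about 24% in these data); inactive = the rest.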 For the sample, actives were picked, then their nearest neighbours and some compounds at random.
# Experiment: nonselective inhibitors of ATP calcium response in CHO-K1, primary screen, counter-screen for M1 antagonist project, cell-based, Fluo-8 calcium fluorescence, full deck, 1536-well (AID 602250);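 also: 0% = DMSO plus EC80 ATP and 100% = DMSO alone without ATP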
# Conditions: CHO-K1 parental, ATP-induced calcium, Fluo-8 fluorescence; at 3 µM; hits give high values
row,Compound,inhibition
1,N#Cc1c(N)sc2c1CCN(C(=O)OCc1ccccc1)C2,-19.6% (inactive)
2,CC(=O)c1cc(C#N)c(SCC(=O)Nc2nccs2)nc1C,-13.3% (inactive)
3,O=C(N/N=C/c1ccc(OC(=O)c2ccccc2Cl)cc1)c1ccc(O)cc1,24.1% (active)
4,CN1OC[C@@H]2CN(C(=O)c3cccc4ccccc34)[C@H](c3ccc(N4CCCCC4)cc3)C[C@@H]21,16.5% (inactive)
5,CS(=O)(=O)c1ccccc1C(=O)Nc1ccc2sccc2c1,-10.2% (inactive)
6,CC(=O)C1=CCC(c2ccccc2)N(S(=O)(=O)c2ccc(C)cc2)C1 (configuration not stated),-16.2% (inactive)
7,O=C(Nc1ccccc1C(=O)NCC1CCCO1)c1ccccc1F (configuration not stated),-7.11% (inactive)
8,CCOC1CCCCC1NS(=O)(=O)c1ccc(Cl)cc1 (configuration not stated),38.7% (active)
9,Cc1nc(SCC(=O)NC2CCCC2)[nH]c(=O)c1C,-8.77% (inactive)
10,CCN1N=C(c2ccccc2)CCC1=O,-1.49% (inactive)
11,CC(NC(=S)Nc1ccccc1)C1COc2ccccc2O1 (configuration not stated),4.65% (inactive)
12,COCC(C)NC(=O)c1ccc(-n2nc(C(F)(F)F)cc2-c2cccs2)cc1 (configuration not stated),-4.35% (inactive)
13,COc1ccc(CN(C)C(=O)c2cc(-c3ccc(C)cc3C)nc3ccccc23)c(OC)c1OC,5.32% (inactive)
14,O=C(NNc1nc(N2CCCC2)nc(N2CCCC2)n1)c1ccccc1,-8.06% (inactive)
15,Cc1cc(C)n(CC(=O)Nc2ccc([N+](=O)[O-])cc2)n1,-4.31% (inactive)
16,NC1=NC2(CCCCC2)N(c2ccc(F)cc2F)C(N)=N1,13.8% (inactive)
17,O=C(Nc1ccccc1)Nc1nnc(COc2ccccc2F)s1,7.01% (inactive)
18,Cc1cc(=O)n2nc(N3CCCC(C(=O)N4CCN(C)CC4)C3)sc2n1 (configuration not stated),26.5% (active)
19,O=c1[nH]c(CSc2ccccc2)nc2c1oc1ccccc12,-8.98% (inactive)

row,Compound,inhibition
1,COc1ccc(O)c(C=Nc2cc(C)on2)c1,-9.65% (inactive)
2,Cc1ccc(C)c(NC(=O)C2Cc3ccccc3CN2C(=O)OCc2ccccc2)c1 (configuration not stated),-8.92% (inactive)
3,CC(C)N1CCc2c(sc(NC(=O)Cc3ccccc3)c2C#N)C1,24.7% (active)
4,O=C(CNS(=O)(=O)c1ccccc1)NCC(=O)OCc1ccccc1F,-0.17% (inactive)
5,CN(Cc1cccnc1)C(=O)c1cc(COc2ccc3ncccc3c2)on1,37.4% (active)
6,CCCCn1nnnc1C(c1cccc(OC)c1OC)N1CCN(C/C=C/c2ccccc2)CC1 (configuration not stated),-19.7% (inactive)
7,CN1CCN(Cc2nc3cc(NC(=O)COc4ccc([N+](=O)[O-])cc4)ccc3n2C)CC1,-3.48% (inactive)
8,CCCN(C(=O)CSc1nnnn1C)c1c(N)n(Cc2ccccc2)c(=O)[nH]c1=O,4.6% (inactive)
9,O=C(O)CCCCc1nc2ccccc2s1,33.5% (active)
10,Cc1cccn2c(=O)c3cc(C#N)c(=NC(=O)c4cccnc4)n(CC4CCCO4)c3nc12 (configuration not stated),20.6% (inactive)
11,O=C(C1CCN(S(=O)(=O)c2cccs2)CC1)N1CCCCCC1,-13.2% (inactive)
12,O=C(CCn1nnnc1CN1CCOCC1)N1CCC(c2ccccc2Cl)C1 (configuration not stated),-9.8% (inactive)
13,O=C(COC(=O)c1ccc(F)cc1)NCC1COc2ccccc2O1 (configuration not stated),-5.85% (inactive)
14,Cc1cccc(CSc2nc3c(c(=O)n2C)SCC3)c1,27.6% (active)
15,CC1(C(=O)NCc2ccc3c(c2)OCO3)CCN1CCc1ccccc1 (configuration not stated),-8.04% (inactive)
16,Cn1c(=O)[nH]c(=O)c2c1nc(N(CCO)Cc1ccccc1)n2Cc1ccccc1Cl,-11.1% (inactive)
17,O=C(O)/C=C/c1ccc(S(=O)(=O)N2CCCCCC2)cc1,-2.18% (inactive)
18,Cc1cc(C)c(C#N)c(N2CCC(C(N)=O)CC2)n1,23.7% (active)
19,O=C1NC(=O)C2C1C(c1ccc([N+](=O)[O-])cc1)=NN2Cc1ccccc1 (configuration not stated),-6.56% (inactive)

row,Compound,inhibition
1,CC(=O)c1c(C)[nH]c(C(=O)COC(=O)c2cccc(S(=O)(=O)N(C)c3ccccc3)c2)c1C,43.1% (active)
2,O=C1NC(Cc2ccccc2)c2nc3ccc(Br)cc3c(=O)n2-c2cc3ccccc3cc21 (configuration not stated),12.3% (inactive)
3,C=CCSc1nsc(NC(=O)Nc2cccc(C(C)=O)c2)n1,24.7% (active)
4,COC(=O)c1nc(NC(=O)c2ccc(F)cc2)n[nH]1,-11.8% (inactive)
5,CCCCn1c(=S)[nH]c2cc(S(=O)(=O)N3CCCCC3)ccc21,-12.6% (inactive)
6,Nc1ccccc1C(=O)NC1CCCCNC1=O (configuration not stated),-4.31% (inactive)
7,Cc1cc(NCc2ccco2)n2c(nc3ccccc32)c1C#N,-0.52% (inactive)
8,CC(=O)c1ccc(NC(=O)C2CCCN2S(=O)(=O)c2cccs2)cc1 (configuration not stated),24% (active)
9,Cc1c(Cl)cccc1NC(=O)NCc1ccc(C)n1C,3.33% (inactive)
10,O=c1cc(CN2CCN(S(=O)(=O)/C=C/c3ccccc3)CC2)c2ccc(O)cc2o1,6.97% (inactive)
11,Cc1nn(-c2ccccc2)c(C)c1/C=N/NC(=O)CSc1nc2ccccc2c(=O)n1-c1ccccc1,14.8% (inactive)
12,CC(C)CN(CC(C)C)CC(O)CN(c1ccccc1)S(=O)(=O)c1ccccc1[N+](=O)[O-] (configuration not stated),-22.2% (inactive)
13,FC(F)(F)COc1nc(N2CCCCC2)nc(N2CCNCC2)n1,-9.46% (inactive)
14,O=C(NCCCN1CCOCC1)c1cc(-c2ccc(Cl)cc2)on1,-8.77% (inactive)
15,CCC(C)(C)NC(=O)C(c1ccc(O)cc1)N(C(=O)Cn1nnc2ccccc21)c1ccc(NC(C)=O)cc1 (configuration not stated),-17.9% (inactive)
16,CCSC1=C(C#N)C(=O)n2c1cc1c2CCCC1,-1.55% (inactive)
17,Cc1c(Cl)cccc1NC(=O)Nc1ccc(C(=O)N2CCCC2)cc1,-18.4% (inactive)
18,Cn1cncc1COC(=O)c1ccc(Cl)cc1,9.06% (inactive)
19,COc1cc(C(c2c(NC(=O)c3ccco3)sc(C)c2C)N2CCOCC2)cc(OC)c1OC (configuration not stated),5.36% (inactive)
